Biological target: Shiga toxin 2 (Escherichia coli O157:H7) (UniProt P09385+P09386)
Assay: E. coli 0.157:H7 Shiga Toxin SOP - stx2 screening assay
Format: functional
Design: scale not given: direction of the effect not stated beside the values
Conditions: 30 µM

Row | Structure (SMILES) | Percent Effect
1 | Cc1cnn(C2CN(Cc3nc(-c4ccco4)no3)C2)c1 | 10.9%
2 | CCn1c(Cn2cncn2)nnc1C1CCN(C(=O)CCSC)CC1 | 8.61%
3 | COC(=O)NCc1cc2n(n1)CCCN(C(C)=O)C2 | 15.5%
4 | CS(=O)(=O)N[C@@H]1CN(C(=O)c2ccccn2)[C@@H]2CCCO[C@@H]21 | 3.94%
5 | COCCC(=O)N1CCC2(COCc3cnc(N4CCOCC4)nc32)C1 (stereo not given) | 9.32%
6 | Cc1noc(C)c1C(=O)N1CCCC1c1c(C)nn(C)c1Cl (stereo not given) | -9.41%
7 | CCc1n[nH]c(C2CN(C(=O)c3ncoc3C(C)C)CCO2)n1 (stereo not given) | -12.1%
8 | Cn1cc(C(=O)Nc2ccc3c(c2)CN(C(=O)c2ccco2)CC3)nn1 | -88.9%
9 | CSCCC(CO)NC(=O)c1sc(-c2ccccc2Cl)nc1C (stereo not given) | -30.8%
10 | Cn1ccc(CN2CCC(CO)CC2)cc1=O | -5.61%
11 | CCOc1ccc(CN2CCN(C(=O)c3ccc(C)n3C)CC2)cc1 | 8.86%
12 | Cc1ccc(OC2(C(=O)O)CCN(C(=O)c3ccc(F)cc3)CC2)cn1 | 10.4%
13 | CCc1nc(C2CCCN2C(=O)CCNS(C)(=O)=O)no1 (stereo not given) | -0.995%
14 | c1ccc(-c2nc(CN3CCCC(Cn4cncn4)C3)no2)cc1 (stereo not given) | 7.88%
15 | Cc1nnc(CCNC2CCN(c3ncnc4c(C)csc34)CC2)s1 | -65.7%
16 | C[S+]([O-])c1nncn1CC(=O)c1cccc(Cl)c1 (stereo not given) | -33.8%
17 | Cc1noc(C(C)C)c1C(=O)N1CCCN(Cc2cscn2)CC1 | -6.33%
18 | COc1ccccc1OCCN1CCCC(c2cc(C(N)=O)[nH]n2)C1 (stereo not given) | 5.34%
19 | O=C(c1ccco1)N1CCC2(CC1)C(=O)NCCN2CC1CC1 | -10.1%
20 | CN(C(=O)c1ccccn1)c1nc2c(s1)CCc1c-2cnn1C | -76.1%

Row | Structure (SMILES) | Percent Effect
21 | CCc1nc(CN2CCCC(N(C)Cc3cnc(C)s3)C2)no1 (stereo not given) | 4.86%
22 | COc1ccc(NC(=O)NC(C)(C)c2noc(C)n2)cc1 | -8.05%
23 | O=C(Cn1nc(-c2ccc(F)cc2)oc1=O)NCc1ccc(F)cc1 | 32.8%
24 | Cc1cc(-c2cnc(NCc3cccnc3)nc2C(C)(C)C)on1 | 2.89%
25 | O=C(Cc1ccsc1)N1CCCC(c2n[nH]c3nccnc23)C1 (stereo not given) | 6.36%
26 | CCOc1cc(CNC(=O)N2CCC(Cc3cnn(C)c3)C2)ccn1 (stereo not given) | 2.76%
27 | CN1CCCC(Cc2ccnc3ccncc23)CC1 (stereo not given) | -21.3%
28 | Cc1ccc(OCC(O)CN2CCC(Cn3cccn3)CC2)cc1 (stereo not given) | -51.7%
29 | Cc1ccc(C)c(NC(=O)N(C)Cc2cnn(C)c2)c1 | 19.8%
30 | CC(C)N1CCC(Cc2cc(-c3ccccc3C(=O)O)ncn2)CC1 | 8.23%
31 | CN1N=C(C(=O)Nc2cc(F)ccc2OCC2CCCO2)CCC1=O (stereo not given) | 5.1%
32 | CCC1c2cccn2CCN1C(=O)c1ccc2nonc2c1 (stereo not given) | -4.14%
33 | Cc1ccc(=O)n(CC2(O)CCN(Cc3cc(C)c(O)c(C)c3)CC2)n1 | -78.5%
34 | CN(C)CC1CN(CCOc2cccc(C#N)c2)CCO1 (stereo not given) | 15.6%
35 | Nc1cc(N2CCCC2c2cnccn2)ncn1 (stereo not given) | 0.702%
36 | COCC(=O)N1CCCn2c(CN3CCCCC3)nnc2C1 | -19.1%
37 | CC(C)c1noc(C(C)N2CCN(Cc3ccco3)CC2)n1 (stereo not given) | 13.9%
38 | O=C1CC2(CCN(S(=O)(=O)c3cccs3)C2)CN1c1ccccc1 (stereo not given) | 7.29%
39 | NCc1cn(-c2ccccc2C(=O)NCc2ccccc2)cn1 | -5.86%
40 | Cc1nc(CNC(C)c2ccc(OCC(=O)NC3CC3)cc2)cs1 (stereo not given) | -66.5%

From ChEMBL document CHEMBL3988442, “University of Dundee, Small-Polar-MMV Screening Library” (2021)
